Each structure is given as a SMILES string. Compounds without any hit were thinned out: in the full panel of roughly 83,000, 20% have a hit.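 Cells were grown in 96-well plates and exposed to the test compound at a single concentration for 48 hours; results are reported as percent growth, with values below 10 considered active.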 Active and inactive are the calls of the source.

For this assay, the system named is SF-268 CNS. Put plainly: NCI-60 one-dose screen, 48 h (100 = growth as untreated, 0 = no growth, -100 = all killed). As to conditions: 10 µM unless noted.
Consider `N#C/C(=C\c1ccc(-c2ccc(Cl)c(Cl)c2)o1)c1nc(-c2ccco2)cs1`, for which the growth was 97.2% (inactive). Take `CC(C)C1=C[C@@]23CC[C@@H]4[C@](C)(CCC[C@@]4(C)C(=O)N4CCCNCC4)[C@H]2C[C@@H]1[C@H]1C(=O)CCC(=O)[C@H]13`: the growth was 97.8% (inactive). Take `COc1ccc(CCNc2nc(SC)nc(-c3cccc([N+](=O)[O-])c3)c2C#N)cc1OC`: the growth is 63.6% (inactive). `Cc1cc(NS(=O)(=O)c2ccc(-c3cnc(C4CC4)o3)cc2)ccc1Cl`: the growth is 49.4% (inactive). Regarding `COc1ccc(-c2cc(C(=O)N=Nc3c(O)[nH]c4ccc(Br)cc34)no2)cc1`, the growth was 99.4% (inactive).

In the case of `CCCOc1cc2ccccc2cc1C(=O)Nc1nc(NC)c2c(ccc3nccc32)[nH]1`, the growth was -78% (active). In the case of `CCCCN(CCCC)CCCn1c(-c2ccccc2)ccc1-c1ccccc1`, the growth is 73.7% (inactive). As for `Cc1nc2ccccc2n1C(=O)C[C@@H]1NC(=S)NC1=O`, the figure is 95.1% (inactive). As for `N#CCCN=Nc1c(O)[nH]c2ccc([N+](=O)[O-])cc12`, the figure is 94.9% (inactive); as for `Cc1cc(N2CCOCC2)nc(NCc2cc(Nc3ccnc4cc(Cl)ccc34)ccc2F)n1`, -52.5% (active); as for `Nc1n[nH]c2ccc([C@@H]3Nc4cc5c(cc4[C@H]4C6CCC(C6)[C@@H]34)C(=O)NC5)cc12` (stereo partly drawn), 22.8% (inactive). As for `c1ccc(-c2c(-c3ccccc3)[n+](Cc3ccc4ccccc4c3)c(-c3ccc(-c4nc5ccccc5s4)cc3)n2Cc2ccc3ccccc3c2)cc1`, the growth is -76.9% (active). In the case of `C=CC(=O)Nc1cccc(-c2nc(SC)nc(NCc3ccccc3)c2C#N)c1`, the growth was 49% (inactive). For the compound `CCCOc1ccc2nc(NC(=O)OC)[nH]c2c1`, the growth was 26.2% (inactive).

For the compound `COc1cccc(/C=C2\Oc3cc(OCCN4CCCC4)ccc3C2=O)c1`, the growth was 91.8% (inactive). For `COc1ccc(/C=C2\Oc3cc(OCCCCN4CCCC4)ccc3C2=O)cc1`, the growth was 87.9% (inactive). `COc1cccc(-c2nn(C(C)(C)C)cc2-c2ccnc(NCCCNS(=O)(=O)c3cccc4ccccc34)c2)c1`: the growth was 108% (inactive). Turning to `COc1cccc(-c2nc3sccn3c2-c2ccnc(NCCCNS(=O)(=O)c3c(Cl)cccc3Cl)c2)c1`, the growth is 68.4% (inactive). For the compound `O=C1c2cc3c(cc2-c2c1c1cc(F)c(F)cc1c(=O)n2CCCn1ccnc1)OCO3`, the growth is 13.4% (inactive). As for `O=C(/C=C/c1cccc(Cl)c1)c1ccc(O)c(CN2CCN(c3cc4c(cc3F)c(=O)c(C(=O)O)cn4C3CC3)CC2)c1`, the figure is 36.9% (inactive); as for `CCCn1c(=O)[nH]c(N)c([C@H]2c3ccccc3Oc3[nH]c(=O)n(CCC)c(=O)c32)c1=O`, 94.4% (inactive). For the compound `N#CCCN=Nc1c(O)[nH]c2ccc(F)cc12`, the growth is 96.5% (inactive). As to `COc1ccc(-c2n[nH]nc2-c2csc3ccccc23)cc1OC`, the growth was 30.2% (inactive). Regarding `COc1cc(/C=C/c2cc(O)c3cc(C(C)=O)c(=O)oc3c2)cc2c1O[C@]1(C)CC[C@@H](O)C(C)(C)[C@H]1C2`, the growth was 35.8% (inactive).

Consider `O=C(N=Nc1c(O)[nH]c2ccc(Br)cc12)c1cc(-c2ccccc2)on1`, for which the growth was 100% (inactive).

As to `CSc1nc(NCc2ccccc2)c(C#N)c(-c2cccc([N+](=O)[O-])c2)n1`, the growth is 94.3% (inactive). Regarding `O=S(=O)(Nc1ccc(Cl)c(F)c1)c1ccc(-c2cnc(C3CC3)o2)cc1`, the growth was 52.1% (inactive). Consider `CC1(C)CC[C@]2(C(=O)Nc3ccccn3)CC[C@]3(C)C(=CC[C@@H]4[C@@]5(C)C/C(=C/c6cccnc6)C(=O)C(C)(C)[C@@H]5CC[C@]43C)[C@H]2C1`, for which the growth is 53.5% (inactive). As for `O=S(=O)(Nc1ccc(Br)c(Cl)c1)c1ccc(-c2cnc(C3CC3)o2)cc1`, the growth is 50.3% (inactive). Turning to `C=C(C)[C@@H]1CC[C@]2(C(N)=O)CC[C@]3(C)[C@H](CC[C@@H]4[C@@]5(C)C/C(=C/c6ccco6)C(=O)C(C)(C)[C@@H]5CC[C@]43C)[C@@H]12`, the growth is 90.9% (inactive). As for `Cc1nc2c3c(-c4ccccc4)c(-c4ccccc4)oc3ncn2n1`, the figure is 94% (inactive); as for `COc1cccc(-c2nn(C(C)(C)C)cc2-c2ccnc(NCCCNS(=O)(=O)c3ccc(C)cc3)c2)c1`, 105% (inactive); as for `COc1ccc(-c2nc3ccc(-c4nc5ccc(N6CCN(c7ccc(F)cc7)CC6)cc5[nH]4)cc3[nH]2)cc1OC`, 82.6% (inactive). With `O=C1NC(=S)NC(=O)C1CC(=O)n1c(-c2ccccc2)nc2ccccc21`, the growth is 93.8% (inactive). With `CSc1nc(NCCN2CCOCC2)c(C#N)c(-c2cccc([N+](=O)[O-])c2)n1`, the growth was 96.7% (inactive). For `N#Cc1c(-c2ccc(Cl)cc2)nc(N=Nc2c(O)[nH]c3ccc(Cl)cc23)nc1N1CCOCC1` the value was 95.8% (inactive); for `Cc1ccc(NS(=O)(=O)c2ccc(-c3cnc(C4CC4)o3)cc2)cc1C`, 52% (inactive). With `Oc1ccccc1-c1nnc(CNc2ccc(Cl)cc2)o1`, the growth was 27.4% (inactive).

Source of the values: PubChem BioAssay (NCI).
